From PubChem BioAssay (NCATS)
Results filed as inconclusive are left out. Entries that show only a call come without a potency. Activity calls are given as the source filed them. Calls follow the shape of the dose curve; as a rule, active = well fitted cell-killing curve with a large enough effect; inconclusive = small, poorly fitted or top-dose-only effect, or effect the other way; inactive = flat fitted curve, though single readings scatter.

tested on: SKOV3; test: Primary qHTS to identify gynecologic anti-cancer compounds using libraries of approved drugs and bioactive compounds (AID 1345084); conditions: Gynecologic cancer cell panel viability, ATPlite luminescence, 48 h; series mostly up to 57.5 µM; also: nearly all actives have a fitted effect of over 55% in size
Outline: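 Cell viability after 48 h drug treatment, ATPlite luminescence readout; five doses.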
Potency is read from the fitted curve at half-maximal effect.

Question: `CC(=O)O[C@H]1[C@@H](O)[C@H](O[C@H]2[C@@H]3C=CO[C@@H](O[C@H]4O[C@@H](CO)[C@H](O)[C@@H](O)[C@@H]4O)[C@@H]3[C@@]3(CO)O[C@@H]23)O[C@@H](C)[C@@H]1OC(=O)/C=C/c1ccccc1` was tested. Which Potency did it give?
Answer: Its Potency is “inactive”.

Question: For `COc1cc(OC)cc(C(=O)Nc2ccc(Cl)c(-c3nc4ccc(N(C)C)cc4[nH]3)c2)c1`, which Potency is on record?
Answer: Its Potency is “inactive”.

Question: For `CC(=O)OC1C(O)C2C(C)C3=CC(=O)OC3(O)CC2C2(C)CCCC(C)(CO)C12` (stereo unspecified), which Potency is on record?
Answer: The Potency was “inactive”.

Question: Which Potency does the source give for `CC/C=C\CCO[C@@H]1O[C@H](CO[C@@H]2OC[C@H](O)[C@H](O)[C@H]2O)[C@@H](O)[C@H](O)[C@H]1O` here?
Answer: The Potency was “inactive”.

Question: With `O=C(O)/C=C/c1ccc(-c2ccc(O)c(C34CC5CC(CC(C5)C3)C4)c2)cc1` as the compound, how does the Potency read?
Answer: The Potency was 631 nM (active).

Question: How did the Potency turn out when `O=C(CO)[C@@H](O)[C@H](O[C@@H]1O[C@H](CO)[C@H](O)[C@H](O)[C@H]1O)[C@H](O)CO` was run?
Answer: The Potency was “inactive”.

Question: How did the Potency turn out when `C=C1[C@H](OC(C)=O)[C@H]2[C@@H](OC(C)=O)[C@](C)(OC(C)=O)C[C@]2(OC(C)=O)C(=O)[C@H](C)/C=C/C(C)(C)C(=O)[C@H](OC(=O)C(C)CC)[C@H]1OC(C)=O` (stereo partly specified) was run?
Answer: Its Potency is “inactive”.

Question: Which Potency does the source give for `COC(=O)CC(O)CC(O)/C=C/c1c(C)ccc2c1C(O)CC(C)C2` (stereo unspecified) here?
Answer: The Potency was “inactive”.

Question: `C=C[C@]1(C)C=C2CCC3C(C)(CCC[C@@]3(C)C(=O)O)C2CC1` (stereo partly specified) was tested. Which Potency did it give?
Answer: Its Potency is “inactive”.

Question: Which Potency does the source give for `C=CC/C=C\C/C=C\CCCCCCCc1cccc(O)c1C(=O)O` here?
Answer: Its Potency is “inactive”.

Question: For `CC(=O)OC1C(OC(=O)c2ccccc2)C2C(C)(C)CC(=O)CC2(C)C23CCC(C)(C2)C(O)CC13` (stereo unspecified), which Potency is on record?
Answer: Its Potency is “inactive”.
